Assay results reported in PubChem BioAssay (Tox21).
Several values for one entry are separate records, joined by “and”; a condition that tells them apart may be missing. Equal entries are not always repeated. Records with an inconclusive call do not appear. Values without a mark were called inactive. Activity calls are given as the source filed them. The call rests on the fitted dose curve; in most records, active means well fitted cell-killing curve with a large enough effect in the repeat runs; inconclusive means weak or mixed curves; inactive means no such curve, though single readings can be large or run the other way.
On the % scale 0 is the no-effect control and ±100 the full control effect; potency means the concentration at half of the fitted maximal effect.

Experiment: qHTS assay to identify small molecule agonists of the peroxisome proliferator-activated receptor delta (PPARd) signaling pathway - cell viability counter screen (AID 743211); further: nearly all actives have a fitted effect of over 55% in size
Details: PPARd-bla HEK293H viability, CellTiter-Glo luminescence, 17 h; series mostly up to 62.6 µM; activity change, negative = cytotoxicity: at the top concentration
Text: U.S. Tox21 Program National Center for Advancing Translational Sciences [NCATS] NIH Chemical Genomics Center [NCGC] U.S. Environmental Protection Agency [EPA] National Institutes of Environmental Health Sciences [NIEHS] National Toxicology Program [NTP] U.S. Food and Drug Administration [FDA] Tox21 Assay Overview: The peroxisome proliferator-activated receptors (PPARs) are lipid-activated transcription factors of the nuclear receptor superfamily with three distinct subtypes namely PPAR alpha, PPAR delta (PPARd) and PPAR gamma. All these subtypes heterodimerizes with Retinoid X receptor (RXR) and have different physiological functions. […] To identify the compounds that activate PPAR-delta signaling, GeneBLAzer PPAR delta UAS-bla HEK293H cell line (Invitrogen, Carlsbad, CA, USA) containing a beta-lactamase reporter gene under the control of an Upstream Activator Sequence (UAS) was used to screen the Tox21 compound library. The cytotoxicity of the Tox21 compound library against the PPARd-bla cell line was tested in parallel by measuring the cell viability using CellTiter-Glo assay (Promega, Madison, WI) in the same wells.
Tox21 Assay Protocol Summary: PPARd-bla cells were dispensed at 3000 cells/6uL/well in 1536-well black wall/clear bottom plates using a Multidrop Combi (Thermo Fisher Scientific, Waltham, MA) dispenser. After the assay plates were incubated at 37 C and 5% CO2 for 5 h, 23 nL of compounds dissolved in DMSO, positive controls or DMSO only was transferred to the assay plate by a Pintool station (Kalypsys, San Diego, CA). The assay plates were incubated at 37C for 17 h. After 1 uL of LiveBLAzerTM B/G FRET substrate was added using a Bioraptr Flying Reagent Dispenser (FRD) workstation (Beckman Coulter, Indianapolis, IN, USA), the plates were incubated at room temperature for 2 h, and fluorescence intensity was measured by an Envision plate reader (PerkinElmer, Shelton, CT). For cell viability readout that measures cytotoxicity, 3 ul/well of CellTiter-Glo reagent was added into the assay plates using a Bioraptr FRD. After 30 min incubation at room temperature, the luminescence intensity in the plates was measured using a ViewLux plate reader (PerkinElmer).
In the case of `ClC(Cl)=C(Cl)Cl`, the “activity change, negative = cytotoxicity” value was 0.193%.
In the case of `c1ccc2cc3c(cc2c1)-c1cccc2cccc-3c12`, the “activity change, negative = cytotoxicity” value was 8.3%.
For `ClC1=C(Cl)[C@]2(Cl)[C@H]3[C@H]([C@H]4C=C[C@H]3C4)[C@@]1(Cl)C2(Cl)Cl`, the “activity change, negative = cytotoxicity” value was -3.36%.
For `[Hg+2].[I-].[I-]`, the Potency was 2.19 µM (active).
For `Oc1ccc(C2(c3ccc(O)cc3)c3ccccc3-c3ccccc32)cc1`, the Potency was 43.6 µM (active).
In the case of `CC(C)OC(=S)S`, the “activity change, negative = cytotoxicity” value was -6.52%.
In the case of `N#CC(Cl)Cl`, the “activity change, negative = cytotoxicity” value was -15.9%.
In the case of `Oc1ccc2ccc3cccc4ccc1c2c34`, the “activity change, negative = cytotoxicity” value was -9.45%.
In the case of `O=C1c2ccccc2C(=O)C1C(=O)C(c1ccccc1)c1ccc(Cl)cc1` (stereo not given), the Potency was 24.5 µM (active).
In the case of `ClC1=C(Cl)C2(Cl)C3C(Cl)C(Cl)CC3C1(Cl)C2(Cl)Cl` (stereo not given), the Potency was 21.8 µM (active) and 24.5 µM (active).
With `[Cd+2].[Cl-].[Cl-]` the Potency was 2.21 µM (active) and 1.38 µM (active).
For `O=C(CBr)c1ccc(O)cc1`, the “activity change, negative = cytotoxicity” value was 0.715%.
In the case of `Cc1c(Cl)c(=O)oc2cc(OP(=O)(OCCCl)OCCCl)ccc12`, the “activity change, negative = cytotoxicity” value was 1.16%.
In the case of `O=c1[nH]c2ccccc2n1C1CCN(CCCC(c2ccc(F)cc2)c2ccc(F)cc2)CC1`, the Potency was 24.5 µM (active) and 29.8 µM (active).
In the case of `FC(Cl)(Cl)Cl`, the “activity change, negative = cytotoxicity” value was 4.57%.
In the case of `O=c1c(C2CC(c3ccc(-c4ccc(Br)cc4)cc3)Cc3ccccc32)c(O)sc2ccccc12` (stereo not given), the Potency was 29.8 µM (active).
With `C[C@H]1CC[C@@H]2[C@@H](C)[C@H]3[C@H](C[C@H]4[C@@H]5CC=C6CC(O[C@@H]7O[C@H](CO)[C@H](O)[C@H](O[C@@H]8O[C@H](CO)[C@@H](O)[C@H](O)[C@H]8O)[C@H]7O[C@H]7O[C@@H](C)[C@H](O)[C@@H](O)[C@H]7O)CC[C@]6(C)[C@H]5CC[C@]34C)N2C1` (stereo not given in full) the Potency was 1.43 µM (active).
In the case of `CCOCn1c(-c2ccc(Cl)cc2)c(C#N)c(Br)c1C(F)(F)F`, the Potency was 19.5 µM (active).
In the case of `CC(=O)[O-].[Tl+]`, the “activity change, negative = cytotoxicity” value was 7.97% [at 81.1 µM].
With `O=C(O)c1cc[c]([Hg][Cl])cc1` the Potency was 49 µM (active).
With `CC(C)CCCCCCCOP(=O)(Oc1ccccc1)Oc1ccccc1` the Potency was 27.7 µM (active).
With `CCCCCCCCCCCCBr` the “activity change, negative = cytotoxicity” value was -10.1%.
In the case of `C[C@H]1O[C@@H](O[C@H]2[C@@H](O)C[C@H](O[C@H]3[C@@H](O)C[C@H](O[C@H]4CC[C@@]5(C)[C@H](CC[C@@H]6[C@@H]5CC[C@]5(C)[C@@H](C7=CC(=O)OC7)CC[C@]65O)C4)O[C@@H]3C)O[C@@H]2C)C[C@H](O)[C@@H]1O`, the Potency was 0.119 µM (active).
For `COC(=O)N(C(=O)N1CO[C@@]2(C(=O)OC)Cc3cc(Cl)ccc3C2=N1)c1ccc(OC(F)(F)F)cc1`, the “activity change, negative = cytotoxicity” value was -21.5%.
For `CC(C)CC(C)Nc1ccc(Nc2ccccc2)cc1` (stereo not given), the Potency was 38.3 µM (active).
In the case of `COP(=S)(OC)Oc1cc(Cl)c(Br)cc1Cl`, the “activity change, negative = cytotoxicity” value was -21.3%.
For `O=CC(Br)(Br)Br`, the Potency was 17.3 µM (active).
In the case of `COc1ccc(/C(=C/C(=O)N2CCOCC2)c2ccc(Cl)cc2)cc1OC`, the “activity change, negative = cytotoxicity” value was -12.5%.
In the case of `O=[N+]([O-])c1cc(C(F)(F)F)c(Cl)c([N+](=O)[O-])c1Cl`, the Potency was 11 µM (active).
In the case of `CN(C)[C@@H]1C(=O)C(C(N)=O)=C(O)[C@@]2(O)C(=O)C3=C(O)c4c(O)ccc(Cl)c4[C@@](C)(O)[C@H]3C[C@@H]12`, the “activity change, negative = cytotoxicity” value was 1.35%.
With `Clc1ccc(C(Cl)(Cl)Cl)c(Cl)c1` the “activity change, negative = cytotoxicity” value was -12.8% [at 81.1 µM].
With `CCCN(CCC)c1c([N+](=O)[O-])cc(S(N)(=O)=O)cc1[N+](=O)[O-]` the Potency was 20.8 µM (active).
In the case of `CC1CCC(C(C)C)C(OC(=O)c2ccccc2N)C1` (stereo not given), the Potency was 24.2 µM (active).
In the case of `Cc1cc(SCc2sc(-c3ccc(C(F)(F)F)c(F)c3)nc2C)ccc1OCC(=O)O`, the Potency was 38.9 µM (active).
For `CCCCCCCCCC[N+](C)(C)CCCCCCCCCC`, the Potency was 21.9 µM (active).
In the case of `C1CCC2CCCCC2C1` (stereo not given), the “activity change, negative = cytotoxicity” value was 1.01% [at 81.1 µM].
For `CCCCN(CCCC)C(=S)[S-].CCCCN(CCCC)C(=S)[S-].[Zn+2]`, the Potency was 6.16 µM (active).
In the case of `S=C(SSC(=S)N1CCCCC1)N1CCCCC1`, the Potency was 0.188 µM (active).
With `CC(C)CC(C)(c1ccc(O)cc1)c1ccc(O)cc1` the Potency was 55.1 µM (active) and 34.7 µM (active).
For `CC1(C)CN=C(NN=C(/C=C/c2ccc(C(F)(F)F)cc2)/C=C/c2ccc(C(F)(F)F)cc2)NC1`, the Potency was 7.76 µM (active).
